These results are taken from ChEMBL document CHEMBL3988442, “University of Dundee, Small-Polar-MMV Screening Library” (2021).

Among all 69,000 compounds or so, about 420 (0.61%) showed an effect of 50% or more. This excerpt belongs to a sample that is enriched for strong results.

The target in this experiment is T1, Histidine--tRNA ligase (Leishmania infantum) (UniProt A4I591).
T1 sequence (whole entry): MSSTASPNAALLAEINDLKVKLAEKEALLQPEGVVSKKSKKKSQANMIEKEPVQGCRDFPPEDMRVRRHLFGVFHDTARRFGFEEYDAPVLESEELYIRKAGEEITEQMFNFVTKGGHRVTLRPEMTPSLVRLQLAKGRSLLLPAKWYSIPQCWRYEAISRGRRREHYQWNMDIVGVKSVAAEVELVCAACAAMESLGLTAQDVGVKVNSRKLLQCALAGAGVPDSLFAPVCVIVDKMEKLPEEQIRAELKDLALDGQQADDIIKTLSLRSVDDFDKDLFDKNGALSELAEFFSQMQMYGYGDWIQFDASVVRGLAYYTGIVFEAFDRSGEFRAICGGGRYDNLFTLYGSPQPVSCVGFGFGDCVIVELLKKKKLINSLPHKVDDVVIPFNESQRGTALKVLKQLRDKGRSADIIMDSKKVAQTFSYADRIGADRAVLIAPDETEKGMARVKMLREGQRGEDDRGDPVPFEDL
In words: Leishmania infantum Histidine tRNA synthetase (LdHisRS). The experiment is classed as functional. Also on record: scale not given: in the data most compounds retested in dose-response had high values. The following applies: 30 µM.
For `Cc1oncc1C(=O)N1CC[C@H]2[C@@H]1CCC(=O)N2CC1CC1`, the Percent Effect is 0%.

For the molecule `CC(C)(C)c1nc2cc(NC(=O)Cn3ccc(=O)[nH]c3=O)ccc2o1`, the Percent Effect worked out at 14%.

Turning to `NCc1ccnc(Oc2ccc(F)cc2)c1`, the Percent Effect turned out to be 30.1%.

Turning to `Cc1nnsc1CNC(=O)Nc1cccc(N2CCN(C)C2=O)c1`, the Percent Effect stood at 11.8%.

Consider `CC(C)C(=O)N1CC[C@H]2N(C)CC[C@@]2(C(=O)Nc2ccccc2)CC1`, for which the Percent Effect came to 2.7%.

With `CCCn1nc2c(cc1=O)CN(CC(=O)Nc1ccncc1)CC2`, the Percent Effect was 25%.

In the case of `O=C1N(c2ccccc2)C[C@H]2CN(C3CCC3)CCN12`, the Percent Effect was found to be 22.2%.

Turning to `c1ccc(-n2cc(CNCC3CCCN3c3cccnn3)cn2)cc1` (stereo not drawn), the Percent Effect was 21.9%.

Take `Cc1nccc(-c2cccc(NCC(=O)N3CCc4sccc4C3)c2)n1`: the Percent Effect was found to be 50%.

Regarding `CC(Nc1nc(-c2ccccc2)nc2c1CCNCC2)c1nccs1` (stereo not drawn), the Percent Effect stood at 19.7%.

In the case of `Nc1nc(N2CCCC(COc3ccc(F)cc3)C2)c2nc[nH]c2n1` (stereo not drawn), the Percent Effect was found to be 81.9%.

As for `COCCOc1ccc(F)cc1NCc1nc2ccccc2n1C`, the Percent Effect is 13.2%.

Regarding `CS(=O)(=O)N1C[C@H](NC(=O)c2ccno2)[C@@H]2OCCC[C@@H]21`, the Percent Effect was 10%.

For `CSc1ccccc1C(=O)N1C[C@H]2CC[C@@H]1CN(C(=O)C1CCC1)C2`, the Percent Effect was found to be 14.5%.

In the case of `Cc1c(-c2c(-c3ccccc3)ncn2[C@H](CO)C(=O)O)cnn1C`, the Percent Effect amounted to 7.85%.

`O=C(c1ccnnc1)N1C[C@@H](OCC2CCOCC2)[C@H]2OCCC[C@H]21`: the Percent Effect came out at 11.8%.

For the molecule `COC(=O)c1ccc(OC)c(Cn2cc(Br)cn2)c1`, the Percent Effect stood at 1.12%.

As to `C[C@H](NS(C)(=O)=O)C(=O)NCc1cc(-c2ccco2)n(CC(F)(F)F)n1`, the Percent Effect is -80%.

For `CC(C)Oc1ccccc1C1CC(=O)Nc2nc(N3CCOCC3)sc21` (stereo not drawn), the Percent Effect stood at 97.5%.

As to `CCN1C(=O)C[C@@H]2[C@@H]1CCN2S(=O)(=O)c1cccc(C)c1`, the Percent Effect stood at 0%.

In the case of `COc1cncc(-n2nc(C)c(CC(C)=O)c2C)c1`, the Percent Effect came to 34.2%.

On to `CC(C)NC(=O)N1CCC(c2nnc3n2CCNC3)CC1`, for which the Percent Effect stood at 74.5%.

For `O=C(NC[C@]12COC[C@H]1CN(Cc1nccs1)C2)c1ccccc1`, the Percent Effect was 17.5%.

As for `CCN1c2ccc(-c3cncn3CCCn3ccnc3C)cc2CC1C` (stereo not drawn), the Percent Effect is 48.3%.

As for `Cc1cc(NC(=O)CCc2ccsc2)n(C)n1`, the Percent Effect was found to be 18.3%.

Take `Cc1ccc(N2CCc3sc(C(=O)NCCN4CCCC4)cc32)nn1`: the Percent Effect is 8.33%.

Turning to `Cc1nccc(-c2cccc(NCC(=O)N3CCNC(=O)C3)c2)n1`, the Percent Effect is 14.9%.

Consider `CC(=O)N(Cc1noc(C)n1)C1CCN(Cc2cccc(C#N)c2)C1` (stereo not drawn), for which the Percent Effect stood at 63.2%.

`CN1CC2(CCN(C(=O)c3ccc(=O)n(C)c3)CC2)CC1=O`: the Percent Effect amounted to -38.8%.

Regarding `Cc1ccc(C(=O)N2C[C@H]3CCC[C@@]3(COc3ccccn3)C2)nc1`, the Percent Effect was determined as 16.4%.

With `CCN1C(=O)CC[C@@H]2N(C(=O)CCn3nccc3C)CCCC[C@@]21C`, the Percent Effect stood at 15.7%.

For the molecule `O=C(c1ccc[nH]1)N1C[C@H]2CC[C@@H]1CN(c1ncccn1)C2`, the Percent Effect was 21.7%.

For the molecule `COc1c(NC(=O)N(C)CCOc2ccccc2)c(C)nn1C`, the Percent Effect turned out to be 24.1%.

On to `Cc1nccc(-c2cccc(NCC(=O)N3CCCCCCC3)c2)n1`, for which the Percent Effect came to -19.7%.

As for `CCC(C)CNc1ccc2oc(COC)nc2c1` (stereo not drawn), the Percent Effect came out at 94.2%.

For the molecule `Cc1n[nH]c(C)c1-c1cc(-c2cc[nH]c2)nc(N)c1C#N`, the Percent Effect was 31.9%.

For the molecule `COCCN1C[C@H]2CC[C@@H]1CN(C(=O)CCc1n[nH]c(C)c1C)C2`, the Percent Effect was determined as 13.9%.

On to `O=C([C@@H]1CC[C@@H]2[C@@H](CCN2CCOCc2ccccc2)O1)N1CCCC1`, for which the Percent Effect was 16%.

Turning to `O=C(Nc1ccccc1Cl)N1CCN(CC2CC2)[C@@H]2CS(=O)(=O)C[C@@H]21`, the Percent Effect was 8.2%.

For the molecule `O=C(c1ncccn1)N1C[C@H]2CCC[C@@]2(COCc2cccnc2)C1`, the Percent Effect came to -3.92%.

For the molecule `Cc1noc(C)c1CN1CC[C@H]2OCC[C@@H](C(=O)N3CCCO3)[C@H]2C1`, the Percent Effect stood at 20%.

On to `CS(=O)(=O)CCOCCNc1cncc(Br)c1`, for which the Percent Effect is 53.2%.

`COc1cccn(CC(=O)N(C)Cc2ccoc2)c1=O`: the Percent Effect came out at 47.6%.

Regarding `O=C(c1nc2c(s1)CCCN2CC1CC1)N1CCCC1`, the Percent Effect was found to be 40%.

Regarding `O=C(Nc1cccnc1)[C@H]1C[C@@H]2CN(Cc3ccc(F)cc3)C[C@H]1O2`, the Percent Effect was determined as 10%.

As to `COC[C@@H]1CC[C@H]2[C@H](CCN2S(=O)(=O)c2cccc(F)c2)O1`, the Percent Effect was found to be 2.65%.

As to `O=C(c1ccccn1)N1C[C@H]2CCC[C@@]2(COCC2CCOCC2)C1`, the Percent Effect came to 10.1%.

In the case of `O=C1CC[C@]2(CC[C@@H](NCc3ccsc3)CC2)N1Cc1ccccc1`, the Percent Effect was found to be 25%.

For `COCC(=O)N1CCC(C)(c2cc(O)[nH]n2)CC1`, the Percent Effect stood at 17.1%.

On to `Cc1cnccc1-c1cnn(CCNC(=O)c2ccncc2)c1C1CC1`, for which the Percent Effect was determined as -1.42%.

On to `O=C(O)C1c2nc[nH]c2CCN1CC(c1ccccc1)c1ccccc1` (stereo not drawn), for which the Percent Effect came out at 107%.

For `CCCn1nc2c(cc1=O)CN(Cc1nnc(C3CC3)o1)CC2`, the Percent Effect stood at 24.5%.

As for `CC(=O)N1CC[C@@]2(O)CCCC[C@H]2[C@@H]1c1ccccc1`, the Percent Effect was found to be -75.8%.

For `COc1ccc(-n2c(CCC(=O)O)nc3ccccc32)cc1CO`, the Percent Effect was 60%.

Consider `Cn1nc2c(cc1=O)CN(Cc1nc(N)c3ccccc3n1)CC2`, for which the Percent Effect turned out to be 43.5%.

In the case of `Cc1nc(CCN)cc(N2CCC(O)(c3ccccc3)C2)n1` (stereo not drawn), the Percent Effect amounted to 7.04%.

Regarding `COc1ccc(-n2c(CO)nc3ccccc32)cc1CO`, the Percent Effect stood at 34.3%.

For `CN(C)c1nc2c(c(N3CCc4c(c(CO)nn4C)C3)n1)CCNC2`, the Percent Effect came out at 11.4%.

`CN(C)S(=O)(=O)N1C[C@H]2C[C@H](C(=O)NCc3ccccc3)[C@@H](C1)O2`: the Percent Effect was determined as 3.64%.

Consider `CC(C)(C)C(=O)N1CC[C@H]2NC(=O)N(c3ccc(F)cc3)C(=O)[C@H]21`, for which the Percent Effect worked out at 19.4%.

`Cn1cc(C(=O)N2C[C@@H]3CN(S(C)(=O)=O)CCO[C@@H]3C2)cn1`: the Percent Effect worked out at 7.55%.

On to `COc1ccc(CC(=O)N2CC[C@@H]3[C@H](CC2)N(C)CCS3(=O)=O)cc1`, for which the Percent Effect came to 17.1%.

In the case of `O=C(C1CCOCC1)N1CCO[C@H]2[C@H](Oc3cccnc3)CC[C@@H]21`, the Percent Effect turned out to be 9.68%.

Regarding `Cc1c(CN2CCCCC2)c(O)n(CCO)c(=O)c1C#N`, the Percent Effect worked out at 55.9%.

With `O=C(c1ccco1)N1CCO[C@@H]2CN(c3ccccc3)CC[C@@H]2C1`, the Percent Effect was 32%.

In the case of `CCS(=O)(=O)N1CCC2(CC1)CC[C@@]1(C(=O)N(C)C)CN(C(C)=O)C[C@@H]21`, the Percent Effect was 12.8%.

In the case of `CCC1=N[C@@]2(CC[C@@H]3CN(Cc4ccc(Cl)cc4)C[C@@H]32)C(=O)N1`, the Percent Effect was 3.01%.

`CN(Cc1ccco1)C[C@H]1OC[C@@H]2CCN(Cc3cccnc3)C[C@@H]21`: the Percent Effect turned out to be 13.2%.
